According to PubChem BioAssay (NCI):
This is part of a sample that, as a whole, favours compounds with a hit. Of some 83,000 tested, about 20% had one in any assay.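 Assay: single dose, 48 h. Readout: percent growth (0 = no net growth; negative = cell death). Active: <10.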 Calls of active or inactive are those of the source.

test system: MALME-3M melanoma; experiment: NCI-60 one-dose screen, 48 h (100 = growth as untreated, 0 = no growth, -100 = all killed); details: 10 µM unless noted

Row | Structure (SMILES) | growth
1 | COc1ccc(OC)c(N(CCN2C(=O)c3ccccc3C2=O)C(=O)CCl)c1 | -36.4% (active)
2 | O=C(NC1CCN(Cc2ccccc2)CC1)c1cc(C(=O)NC2CCN(Cc3ccccc3)CC2)cc(C(=O)NC2CCN(Cc3ccccc3)CC2)c1 | 77.9% (inactive)
3 | CCOC(=O)c1c(Cl)c2c(n1Cc1ccccc1)-c1oncc1CCC2 | 42.3% (inactive)
4 | O=C(/C=C/c1ccccn1)c1ccc(OCc2nnc(-c3ccc(Cl)cc3)o2)cc1 | 60.4% (inactive)
5 | CSc1nc2c(c(=O)n1C)N=C1c3ccccc3C(=O)C1C(c1ccccc1)N2 (centres undefined) | 42.6% (inactive)
6 | CC/C=C\C[C@H](O)C/C=C1/C(=O)C=C[C@@H]1C/C=C\CCCC(=O)OCCS(=O)(=O)c1ccccc1 | 63.7% (inactive)
7 | Cc1cc(Nc2ccc(OCc3ccccc3)cc2)nc2cc(O)ccc12 | 43.6% (inactive)
8 | CSc1nc2c(c(=O)[nH]1)N=C1c3ccccc3C(=O)C1C(c1ccc(F)cc1)N2 (centres undefined) | 56.1% (inactive)
9 | CCOc1ccccc1CN1CCc2nc3cc(C(C)(C)C)[nH]n3c(=O)c2C1 | 107% (inactive)
10 | O=C(NC(=S)Nc1cccc(NC(=S)NC(=O)c2ccccc2)c1)c1ccccc1 | 55.3% (inactive)
11 | CCOC(=O)c1c2c(n3cccc(Cl)c13)C(=O)c1ncccc1C2=O | 42.7% (inactive)
12 | O=C(NN1C(=O)CSC1c1ccc(Cl)cc1)c1[nH]c2ccc(F)cc2c1-c1ccccc1 (centres undefined) | 85.2% (inactive)
13 | COc1ccc(-n2c(C(O)c3ccccc3)nn(CN3CCOCC3)c2=S)cc1 (centres undefined) | 104% (inactive)
14 | CCCC(=O)CC(C)=O.CCCC(=O)CC(C)=O.[Cu] | 89.9% (inactive)
15 | COc1ccc(C2Nc3ncnc(N)c3N=C3c4ccccc4C(=O)C32)cc1 (centres undefined) | 101% (inactive)
16 | Nc1nc(N)c2c(n1)NC1(C=C(O)c3ccccc31)C1=C(N2)c2ccccc2C1=O (centres undefined) | 108% (inactive)
17 | CCOC(=O)c1cnc2ccc(Cl)cc2c1NCCCN(C)C | -6.52% (active)
18 | CCCCCCc1cc2cc(-c3nc4ccccc4[nH]3)c(=Nc3ccccc3C)oc2cc1O | -29.3% (active)
19 | OC(c1ccccc1)c1nnc(SCc2ccccc2)n1Cc1ccccc1 (centres undefined) | 77.3% (inactive)
20 | CC(=O)O[C@@H]1/C=C/C(=O)N[C@@H](C)CCC/C=C/[C@@H]2CCC[C@H]21 | 117% (inactive)

Row | Structure (SMILES) | growth
21 | COc1ccc(C2Nc3nc(OC)n(C)c(=O)c3N=C3c4ccccc4C(=O)C32)cc1 (centres undefined) | 117% (inactive)
22 | CN1CCN(c2nc(Nc3ccc(O)cc3)nc3ccccc23)CC1 | 61.8% (inactive)
23 | COc1ccc(/C=C2\SC(=Nc3ccccc3)NC2=O)cc1 | -86% (active)
24 | CCOC(=O)c1cc2c(n1Cc1cc(OC)c(OC)c(OC)c1)-c1oncc1CCC2 | 43.9% (inactive)
25 | Cn1c2c(c(=O)[nH]c1=O)NC1=C(C(=O)c3ccccc31)C1(C=C(O)c3ccccc31)N2 (centres undefined) | 124% (inactive)
26 | FC(F)(F)c1cccc(Nc2nc(-c3ccccc3)nc3ncccc23)c1 | -83.1% (active)
27 | O=C(Nc1ccc(Cl)cc1)c1cc2ccccc2cc1OP(=O)(O)O | -16.3% (active)
28 | COC(=O)/C(=C\c1c(-c2ccccc2)[nH]c2ccccc12)S(C)(=O)=O | 74.1% (inactive)
29 | Nc1ccc(C2c3ccccc3Oc3ccccc32)cc1 | 106% (inactive)
30 | N#CC(C#N)=Cc1c(-c2ccccc2)[nH]c2ccccc12 | 81.3% (inactive)
31 | CCCCc1ccc(NS(=O)(=O)c2cc3c4c(c2)CCN4C(=O)CC3)cc1 | 17.8% (inactive)
32 | O=C(CSc1ncccc1C(=O)O)Nc1ccc(Oc2ccccc2)cc1 | 99.3% (inactive)
33 | N#C/C(=C\c1c(-c2ccccc2)[nH]c2ccccc12)C(=O)c1ccccc1 | 70.9% (inactive)
34 | O=C1/C=C/[C@@H](O)[C@@H]2C[C@@H](O)C[C@H]2/C=C/CCCCO1 | 13.8% (inactive)
35 | CCCC(c1nnnn1C1CCCCC1)N1CCN(C(=O)c2ccco2)CC1 (centres undefined) | 53.2% (inactive)
36 | Nc1nc(Nc2cccc(F)c2)nc2ccccc12 | 57.2% (inactive)
37 | CC(C)(C)c1ccc(C2CC(=O)C3=C(C2)Nc2ccccc2N(C(=O)c2ccccc2Cl)C3c2ccc(F)cc2)cc1 (centres undefined) | -85% (active)
38 | O=CCCCC(O)C=O (centres undefined) | 104% (inactive)
39 | CN(O)c1nc(N(C)O)nc(N2CCOCC2)n1 | 48.5% (inactive)
